Assay [1] concerns Vero E6 infected with SARS-CoV-2. The experiment in a line: morphology score (similarity to uninfected cells); higher = more like uninfected cells. The conditions noted are these: 24 h.
For assay [2] the test system is unchanged. The experiment in a line: SARS-CoV-2 infection rate relative to infected DMSO; higher = more infection, active = 60 or less. The conditions noted are these: 24 h.

As to `O=C(Nc1ccccc1C(=O)Nc1ccc(CCO)cc1)c1ccc([N+](=O)[O-])cc1` (10 µM), the morphology score in assay [1] was -0.0336. Further, the SARS-CoV-2 infection rate in assay [2] is 112% (inactive).

For the compound `CNC(=O)c1cccc(NC(=O)N2CCC(Oc3ccccc3Cl)CC2)c1` (10 µM), the morphology score in assay [1] is -0.102. For the same compound, in assay [2], the SARS-CoV-2 infection rate is 114% (inactive).

In the case of `O=C1C(=O)N(Cc2ccc(Cl)c(Cl)c2)c2ccccc21` [apoptosis-activator-II] (10 µM), in assay [1], the morphology score worked out at 0.0389. For the same compound, in assay [2], the SARS-CoV-2 infection rate is 104% (inactive).

The compound `CC(=O)OCC(=O)[C@@]12OC(C)(C)O[C@@H]1C[C@H]1[C@@H]3C[C@H](F)C4=CC(=O)C=C[C@]4(C)[C@@]3(F)[C@@H](O)C[C@@]12C` [fluocinonide] (10 µM) came in with a morphology score in assay [1] of 0.184. For the same compound, the SARS-CoV-2 infection rate in assay [2] was 104% (inactive).

As for `CC(N)Cc1c[nH]c2ccc(OCc3cccs3)cc12` (stereo not given) (10 µM), the morphology score in assay [1] amounted to 0.0586. Besides, the SARS-CoV-2 infection rate in assay [2] was 90% (inactive).

In turn, `CSc1cc2c(cc1C(F)(F)F)N(C(=O)Nc1cccnc1)CC2` (10 µM) came in with a morphology score in assay [1] of -0.166. Also, the SARS-CoV-2 infection rate in assay [2] is 112% (inactive).

`CCO[C@@H](Cc1ccc(OCCc2ccc(OS(C)(=O)=O)cc2)cc1)C(=O)O` [tesaglitazar] (10 µM) showed a morphology score in assay [1] of 0.194. Moreover, the SARS-CoV-2 infection rate in assay [2] is 110% (inactive).

In assay [1], `CC(C)(C)C(=O)OCOP(=O)(COCCn1cnc2c(N)ncnc21)OCOC(=O)C(C)(C)C` [adefovir-dipivoxil] (10 µM) registered a morphology score of -0.117. Besides, in assay [2], the SARS-CoV-2 infection rate is 124% (inactive).

`O=C(Nc1cnc(Cl)nc1)c1ccc(F)c(F)c1` (10 µM) yielded a morphology score in assay [1] of 0.0439. For the same compound, the SARS-CoV-2 infection rate in assay [2] was 101% (inactive).

Consider `C[S+](CC[C@H](N)C(=O)O)C[C@H]1O[C@@H](n2cnc3c(N)ncnc32)[C@H](O)[C@@H]1O` (stereo not given in full) [ademetionine] (10 µM), for which the morphology score in assay [1] is 0.0625. In addition, the SARS-CoV-2 infection rate in assay [2] was 96.5% (inactive).

These data come from the supplement of paper PMC13380429.
